Data on 30 compounds can be found in PubChem BioAssay (NCATS).

Experiment [1] in a line: qHTS of pediatric cancer cell lines to identify multiple opportunities for drug repurposing: Confirmatory screen for OHS-50 cells (AID 1347128).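 Note: compound exposure lasted 48 h at 37 degrees C; nearly all actives have a fitted effect of over 55% in size.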 Note: potency is the fitted concentration of half-maximal effect. The note with it: OHS-50 osteosarcoma cells viability; series mostly up to 45.9 µM. The essentials: (§1)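 Cells (500-1,000/well) rested 5 h, then received compounds for 48 h; metabolically active cells were measured by CellTiter-Glo luminescence. Final concentrations spanned up to 46 µM (MIPE, 11-point) or 0.59 nM-46 µM (NPC, 8-point) in primary screens, 11-point in follow-ups.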

Experiment [2] in a line: qHTS of pediatric cancer cell lines to identify multiple opportunities for drug repurposing: Confirmatory screen for SK-N-SH cells (AID 1347129).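 Note: cells exposed to compound for 48 h before viability read; nearly all actives have a fitted effect of over 60% in size.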 Note: potency is the fitted concentration of half-maximal effect. As to conditions: SK-N-SH neuroblastoma cell viability; series mostly up to 46.1 µM. The essentials:
as §1

Experiment [3] has as its system Zika virus NS2B-NS3 protease. The experiment can be described thus: Primary screen GU AMC qHTS for Zika virus inhibitors (AID 1347154). Note: nearly all actives have a fitted effect of over 70% in size. As to conditions: Zika NS2B-NS3 unlinked protease, AMC fluorogenic substrate; series mostly up to 54.1 µM. In outline:
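Fluorogenic AMC-substrate cleavage by noncovalent NS2B-NS3 protease complex (25 nM, pH 8.0 Tris buffer with Tween 20) followed for 15 minutes at room temperature (~20% conversion). Percent inhibition from ex340/em450 signal change, fitted by 4-parameter Hill equation.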

Experiment [4] relates to Zika virus NS2B-NS3 protease (unlinked complex). As to the kind of experiment: Primary screen GU Rhodamine qHTS for Zika virus inhibitors: Unlinked NS2B-NS3 protease assay (AID 1347159). Note: nearly all actives have a fitted effect of over 60% in size. The note with it: Recombinant ZIKV NS2B-NS3 protease, Rhodamine110 substrate fluorescence; series mostly up to 107 µM. The essentials:
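Noncovalent NS2B hydrophilic domain/NS3 protease complex (25 nM final) in 10 mM Tris-HCl pH 8.0, 0.01% Tween 20, preincubated 15 min with compounds (up to 114 microM), then 1.5 microM Rhodamine110 substrate. Fluorescence change over 15 min fitted to 4-parameter Hill.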

For another experiment, the target named is Furin (Homo sapiens) (UniProt P09958). The experiment can be described thus: Furin counterscreen qHTS for Zika virus inhibitors (AID 1347149). Note: nearly all actives have a fitted effect of over 70% in size. Note: potency is the fitted concentration of half-maximal effect. As to conditions: furin enzymatic counterscreen, fluorogenic substrate; series mostly up to 57.5 µM. The essentials: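 Fluorogenic cleavage of BOC-RVRR-AMC (2 microM final, Km ~15 µM) was monitored (ex 340, em 450 nm) at 37C after 15 min RT preincubation of 5 nM furin with compounds in HEPES pH 7.0 buffer with CaCl2 and Triton X-100. Percent inhibition was fitted to a 4-parameter Hill curve.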

In experiment [5] the test system is Zika virus NS2B-NS3 protease (unlinked). As to the kind of experiment: Optimization of GU AMC qHTS for Zika virus inhibitors: Unlinked NS2B-NS3 protease assay (AID 1347151). Note: nearly all actives have a fitted effect of over 80% in size. As to conditions: recombinant ZIKV NS2B-NS3 protease, fluorogenic AMC substrate; series mostly up to 52.5 µM. In outline: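 Unlinked protease (25 nM final); buffer 10 mM Tris-HCl pH 8.0 + 0.01% Tween 20; AMC substrate; 15 min RT, dark; Δfluorescence normalized to no-inhibitor/no-enzyme controls; 4-parameter Hill fit.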

The test system of experiment [6] is Zika virus NS2B-NS3 protease (linked construct). The experiment can be described thus: Confirmatory screen NINDS AMC qHTS for Zika virus inhibitors (AID 1347152). Note: nearly all actives have a fitted effect of over 70% in size. Note: potency is the fitted concentration of half-maximal effect. The note with it: Purified linked NS2B-NS3, AMC substrate fluorescence; series mostly up to 56.6 µM. The essentials:
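Enzyme (1 nM, linked construct) was preincubated with compound for 15 minutes at room temperature in 10 mM Tris-HCl pH 8.0 with 0.01% Tween 20. Bz-Nle-Lys-Arg-Arg-AMC was then added to 10 microM, and AMC fluorescence was recorded immediately and after 15 minutes.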

For experiment [7], the system named is Zika virus NS2B-NS3 protease (unlinked complex). As to the kind of experiment: Confirmatory screen GU AMC qHTS for Zika virus inhibitors (AID 1347153).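 For Potency: enzyme at 25 nM with substrate at 10 µM below its Km of 18.3 µM; potency is the fitted concentration of half-maximal effect.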 Note: nearly all actives have a fitted effect of over 70% in size. As to conditions: Recombinant NS2B-NS3 protease, AMC substrate fluorescence; series mostly up to 57.1 µM. The essentials: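 Unlinked NS2B-NS3 complex (25 nM) in 10 mM Tris-HCl pH 8.0, 0.01% Tween 20 preincubated 15 min with compound, then 10 microM Bz-Nle-KRR-AMC (Km 18.3 µM). Fluorescence change over 15 min, normalized, Hill-fitted.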

SMILES strings stand for the structures. Inconclusive results are not listed. A number with no mark means an inactive call. The source made the active and inactive calls. Calls come from the whole dose curve; as a rule, active = well fitted curve in the direction sought with a large enough effect; inconclusive = small, poorly fitted or top-dose-only effect, or another doubt; inactive = no such curve, though single readings can be large; an effect the other way counts as inactive or inconclusive.

Chain of Furin (Homo sapiens) (P09958 whole entry, looked up): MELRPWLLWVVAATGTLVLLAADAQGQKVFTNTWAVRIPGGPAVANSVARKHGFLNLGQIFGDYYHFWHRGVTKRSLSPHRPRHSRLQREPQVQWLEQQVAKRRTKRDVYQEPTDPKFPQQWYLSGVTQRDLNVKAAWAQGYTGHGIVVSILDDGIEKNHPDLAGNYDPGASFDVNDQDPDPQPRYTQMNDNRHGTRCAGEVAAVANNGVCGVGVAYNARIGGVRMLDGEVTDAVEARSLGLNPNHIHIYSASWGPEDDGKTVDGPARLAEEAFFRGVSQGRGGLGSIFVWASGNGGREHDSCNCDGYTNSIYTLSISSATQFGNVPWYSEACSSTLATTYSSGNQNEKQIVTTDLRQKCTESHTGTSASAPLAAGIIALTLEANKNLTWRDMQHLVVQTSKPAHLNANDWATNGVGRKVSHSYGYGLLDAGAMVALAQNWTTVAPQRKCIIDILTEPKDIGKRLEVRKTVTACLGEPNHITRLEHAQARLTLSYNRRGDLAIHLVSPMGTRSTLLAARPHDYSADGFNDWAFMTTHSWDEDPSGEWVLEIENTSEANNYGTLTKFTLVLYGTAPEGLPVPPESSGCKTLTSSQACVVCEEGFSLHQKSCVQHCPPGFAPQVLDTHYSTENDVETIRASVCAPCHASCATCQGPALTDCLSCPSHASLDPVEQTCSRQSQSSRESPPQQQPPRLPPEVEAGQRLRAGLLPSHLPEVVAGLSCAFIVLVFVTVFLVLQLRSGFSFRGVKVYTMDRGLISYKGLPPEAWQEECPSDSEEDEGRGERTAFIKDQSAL

Consider `CC1(C)OC2CC3C4CC(F)C5=CC(=O)C=CC5(C)C4C(O)CC3(C)[C@]2(C(=O)CO)O1` (stereo not given in full), for which the Potency entry in experiment [1], in experiment [2] and in experiment [3] was “inactive” throughout.
In the case of `FC(F)(F)c1ccc(C=Cc2nc(COc3ccc(CCCCn4ccnn4)cc3)co2)cc1`, the Potency entry in experiment [1], in experiment [2] and in experiment [3] was “inactive” throughout.
In the case of `CC1=C(CC(=O)O)c2cc(F)ccc2C1=Cc1ccc(S(C)=O)cc1` (stereo not given), the Potency result in experiment [1], in experiment [2] and in experiment [3] was “inactive” in each case.
On to `COc1ccc2c(c1)c(C1=C(c3c[nH]c4ccccc34)C(=O)NC1=O)cn2CCCN(C)C`, for which the Potency in experiment [1] is 23.3 µM (active); in experiment [2], 16.6 µM (active). In experiment [3], the Potency result is “inactive”.
For `C[C@@H]1O[C@@H](O[C@H]2CC[C@@]3(C)[C@H](CC[C@@H]4[C@H]3C[C@@H](O)[C@]3(C)[C@@H](C5=CC(=O)OC5)CC[C@]43O)C2)C[C@H](O)[C@@H]1O[C@H]1C[C@H](O)[C@H](O[C@H]2C[C@H](O)[C@@H](O)[C@@H](C)O2)[C@H](C)O1` (stereo in doubt), in that order: “inactive”, 0.215 µM (active) and “inactive”.
Take `CC(C)CN(C[C@H](O)[C@H](Cc1ccccc1)NC(=O)O[C@H]1CCOC1)S(=O)(=O)c1ccc(N)cc1`: the Potency result in experiment [1], in experiment [2] and in experiment [3] was “inactive” throughout.
In the case of `C=CC(=O)Nc1cccc(Sc2nc(Nc3ccc(N4CCN(C)CC4)cc3)ncc2Cl)c1`, the Potency was 14.7 µM (active) in experiment [1] and 9.35 µM (active) in experiment [2]. For the same compound, the Potency entry in experiment [3] and in experiment [4] was “inactive” each time.
Turning to `CN[C@@H]1CN(c2ccc3c(=O)c(C(=O)O)cn(-c4nccs4)c3n2)C[C@@H]1OC`, the Potency is 6.44 µM (active) in experiment [1] and 7.24 µM (active) in experiment [2].
As for `CCCCn1c(=O)n(Cc2ccccc2F)c(=O)c2[nH]c(Cc3ccc(NC(C)=O)cc3)nc21`, the Potency result in experiment [1], in experiment [2], in experiment [3] and in experiment [4] was “inactive” throughout.
For the compound `C[C@@]1(C(=O)Nc2ccc(F)nc2)CCCN1c1nc(Nc2cc(C3CC3)[nH]n2)c2cccn2n1`, the Potency in experiment [1] was 5.22 µM (active); in experiment [2], 1.66 µM (active). Also, the Potency result in experiment [3] and in experiment [4] was “inactive” throughout.
Take `Cc1cnc(-c2cc(N3CCN(C(=O)CCS(C)(=O)=O)CC3)ncc2Cl)c(C)c1`: the Potency entry in experiment [1], in experiment [2], in experiment [3] and in experiment [4] was “inactive” throughout.
Regarding `COc1cc2ncnc(Nc3cc(Br)c(O)c(Br)c3)c2cc1OC`, the Potency entry in experiment [1] and in experiment [3] was “inactive” each time.
Turning to `OC(c1cc(C(F)(F)F)nc2c(C(F)(F)F)cccc12)C1CCCCN1` (stereo not given), the Potency in the experiment with Furin (Homo sapiens) was 0.961 µM (active). The result in experiment [5] was inactive. Moreover, the Potency entry in experiment [3] was “inactive”.
For the compound `CC[C@]1(O)C[C@H]2CN(CCC3=c4ccccc4=N[C]3[C@@](C(=O)OC)(c3cc4c(cc3OC)N(C)[C@H]3[C@@](O)(C(N)=O)[C@H](O)[C@]5(CC)C=CCN6CC[C@]43[C@@H]65)C2)C1`, the Potency in experiment [2] is 1.18 µM (active). Further, the Potency entry in experiment [3] was “inactive”.
For `Nc1ncnc2c1ncn2[C@@H]1O[C@H](CO)[C@@H](O)[C@@H]1O`, in that order: “inactive” and “inactive”.
`CO[C@H]1/C=C\O[C@@]2(C)Oc3c(C)c(O)c4c(O)c(c(C=NN5CCN(C6CCCC6)CC5)c(O)c4c3C2=O)NC(=O)C(C)=CC=C[C@H](C)[C@H](O)[C@@H](C)[C@@H](O)[C@@H](C)[C@H](OC(C)=O)[C@H]1C`: in experiment [2], the Potency entry was “inactive”.
Turning to `CCC(c1ccc(O)cc1)C(CC)c1ccc(O)cc1` (stereo not given), the Potency result in experiment [2] and in experiment [3] was “inactive” in each case.
Consider `CO[C@H]1/C=C\O[C@@]2(C)Oc3c(C)c(O)c4c(O)c(c5c(nc6cc(C)ccn65)c4c3C2=O)NC(=O)C(C)=CC=C[C@H](C)[C@H](O)[C@@H](C)[C@@H](O)[C@@H](C)[C@H](OC(C)=O)[C@H]1C`, for which the Potency result in experiment [2] and in experiment [3] was “inactive” in each case.
Turning to `Nc1[nH]nc2nnc(-c3c(-c4ccccc4)nn4ccccc34)cc12`, the Potency result in experiment [2], in experiment [3] and in experiment [4] was “inactive” in each case.
For the compound `Cc1ccc(C(=O)N(CCCN)[C@@H](c2oc3cc(Cl)ccc3c(=O)c2Cc2ccccc2)C(C)C)cc1`, the Potency in experiment [1] is 0.0093 µM (active). Also, in experiment [3], the Potency entry was “inactive”.
Turning to `CON(C)C(=O)N1N=C(c2cc(F)ccc2F)S[C@]1(CCCN)c1ccccc1`, the Potency in experiment [1] was 0.0052 µM (active). Moreover, the Potency entry in experiment [3] is “inactive”.
Take `O=C(O)Cc1cccc(OCCCN(Cc2cccc(C(F)(F)F)c2Cl)CC(c2ccccc2)c2ccccc2)c1`: the Potency is 7.62 µM (active) with Furin (Homo sapiens), 19.2 µM (active) in experiment [6] and 17.1 µM (active) in experiment [7].
On to `Cc1ccc(C(=O)N(CCCN)[C@@H](c2nc3cc(Cl)ccc3c(=O)n2Cc2ccccc2)C(C)C)cc1`, for which the Potency in experiment [2] is 12.1 µM (active). In experiment [3], the Potency result was “inactive”.
Consider `CCCCC[C@H](O)C=C[C@H]1[C@H](O)CC(=O)[C@H]1CCCCCCC(=O)O`, for which the Potency result (with Furin (Homo sapiens); in experiment [6]; in experiment [7]) was “inactive” in each case.
With `O=C(Nc1ccccc1)Nc1ccc(-c2ccc(C(=O)[C@H]3CCC[C@H]3C(=O)O)cc2)cc1`, the figures for the Potency (in the experiment with Furin (Homo sapiens); in experiment [6]; in experiment [7]) were 34 µM (active), 24.1 µM (active) and 24.1 µM (active), respectively.
For `CC(=O)N1CCN(c2ccc(OCc3nn(C)c(C)c3-c3cccc4c(CCCOc5cc(C)c(Cl)c(C)c5)c(C(=O)O)n(Cc5cccnc5)c34)cc2)CC1`, the Potency result in experiment [2] was “inactive”.
As to `COc1cc2nccc(Oc3ccc(NC(=O)Nc4cc(C)on4)c(Cl)c3)c2cc1OC`, in experiment [2], the Potency was 9.35 µM (active). Besides, the Potency entry in experiment [3] and in experiment [4] was “inactive” in each case.
For `Cc1c(C(=O)Nc2ccc(N3C[C@@H](C)O[C@@H](C)C3)nc2)cccc1-c1ccc(OC(F)(F)F)cc1`, the Potency entry in experiment [2], in experiment [3] and in experiment [4] was “inactive” each time.
In the case of `CC1(COc2ccc3c(c2)ncn3-c2ccc3cccc(N4CCC(N)CC4)c3n2)COC1`, the Potency in experiment [2] was 10.5 µM (active). The Potency entry in experiment [3] and in experiment [4] was “inactive” throughout.
In the case of `CCC[C@H](N[C@@H](C)C(=O)N1[C@@H]2CCCC[C@H]2C[C@H]1C(=O)O)C(=O)OCC`, the Potency result in experiment [2] and in experiment [3] was “inactive” each time.
